Screens (PubChem)
A selection: hits, their analogues and other compounds. The true share with any hit is near 2.2%.
CRFBP-R2 agonist: agonists of CRF-BP/CRF-R2 complex, primary screen, cell-based, HEK293, calcium dye fluorescence, uHTS. CRF-binding protein / CRF receptor 2 complex (human). calcium dye fluorescence (FLIPR); percent of saturating CRF peptide response. activation, % at 13.2 µM. actives 0.46% (n = 350,000);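 active = activation of at least 50%, plus an integration ratio under a set limit after plate pattern correction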;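 note: plate controls were neutral control wells without compound for no effect and CRF at EC100 for full effect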
Myeloid diff MLP: induction of myeloid progenitor differentiation, primary screen, cell-based, flow cytometry, MLPCN library. ER-HoxA9 myeloid progenitors, lysozyme-GFP differentiation. calls only at 10 µM. actives 1% (n = 360,000). AID 624256, 2012;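 active = normalized GFP-positive differentiation at or above the plate's own cutoff, the solvent-only control mean plus 3 SD; inconclusive = no clear call, values can overlap the other calls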;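 note: cells exposed to compound for four days before flow analysis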
RTF Ca sens inh: cardiac RTF calcium sensitivity inhibitors, primary screen, biochemical, IANBD-TnC fluorescence, EC70 calcium | Troponin I, cardiac muscle (Homo sapiens) + Troponin T, cardiac muscle (Homo sapiens) + … | AID 493244, 2011 | inhibition, % at 7.15 µM | IANBD-labeled cardiac RTF, Ca2+ fluorescence | actives 0.12% (n = 340,000);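 active = inhibition above the mean inhibition of all tested compounds plus 3 SD, cut at about 17% in these data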;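 note: assay run at fixed EC70 calcium of 1.6 mM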
CRFBP-R2 block: antagonists of CRF-BP/CRF-R2 complex, primary screen, cell-based, HEK293, calcium dye fluorescence, uHTS; inhibition, % at 11.8 µM; actives 0.59% (n = 350,000); CRF-induced calcium fluorescence;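 active = inhibition of the ligand-induced calcium signal above about 50% at the single tested concentration, limit read from the data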
cardiac RTF act: cardiac RTF calcium sensitivity activators, primary screen, biochemical, IANBD-TnC fluorescence, EC20 calcium | activation, % at 7.2 µM | actives 0.24% (n = 340,000) | Troponin I, cardiac muscle (Homo sapiens) + Troponin T, cardiac muscle (Homo sapiens) + … | AID 493008, 2010 | IANBD-labeled TnC RTF fluorescence at EC20 calcium; 0% EC20 calcium, 100% full calcium;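 active = activation above the mean over all tested compounds plus 3 SD, cut at about 30% in these data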;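 note: rise in fluorescence read as greater calcium sensitivity of cardiac thin filaments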
Active calls of the source: *; i = inactive; ? = inconclusive; . = not tested or not shown; + = active, no number.

SMILES | CRFBP-R2 agonist | Myeloid diff MLP | RTF Ca sens inh | CRFBP-R2 block | cardiac RTF act
CCc1noc(C)c1C(=O)OCC(=O)Nc1nc(-c2ccc(F)c(F)c2)cs1 | 1 | i | -4 | -3 | -5
COc1ccc(NC(=O)c2c(F)cccc2F)cc1S(=O)(=O)Nc1ccc(Br)cc1 | 5 | i | 2 | 63* | -5
OC1CNc2c(ccc3ccccc23)C1 (stereo not drawn) | -1 | i | 2 | -6 | 5
CCCCCC(=O)N1C[C@H](O)[C@@H](n2cc(-c3ccc(F)cc3)nn2)C[C@@H]1c1ccc(C)cc1 | 0 | i | . | 7 | .
C/C(=N\Nc1cc(C)nc(NCc2ccccc2)n1)c1ccc([N+](=O)[O-])cc1 | -2 | i | 0 | 0 | 1
CCCCc1ccc(NC(=O)N2CCNC(=O)C2CC(=O)Nc2ccsc2C(=O)OC)cc1 (stereo not drawn) | 1 | i | -6 | -20 | 16
COC(=O)C1=C(C)N(Cc2ccccc2)C(=O)N[C@H]1CCc1ccccc1 | 0 | i | 9 | 82* | 2
Cc1ccc(S(=O)(=O)Nc2ccccc2/C=N/c2nc3ccccc3n2C)cc1 | -2 | i | -20 | 71* | 1
Cn1c(=O)c(=O)n(C)c2cc(S(=O)(=O)N3CCCC3C(=O)NCc3cccs3)ccc21 (stereo not drawn) | 2 | i | -7 | 8 | -4
Cc1ccc(S(=O)(=O)N2C[C@H]3n4c(=O)ccc(=O)n4C[C@H](OC(=O)Nc4c(C)noc4C)[C@@]3(O)C2)cc1 | 3 | i | . | -1 | .
CCCCn1c(=N)c(S(=O)(=O)c2ccc(Br)cc2)cc2c(=O)n3cccc(C)c3nc21 | 59* | ? | 2 | -68 | 3
O=C1Nc2ccc(Br)cc2C12NNc1ccccc1O2 (stereo not drawn) | 13 | + | -26 | -9 | -2
Cc1cccc(C(=O)N[C@H](C(=O)Nc2nccs2)C(C)C)c1 | -1 | i | -15 | 10 | -2
CC(=O)N1CCOc2cc(S(=O)(=O)N3CCN(c4ccccc4)CC3)c(Cl)cc21 | 16 | i | -4 | 54* | 3
CN(C)c1ccc(C=C2C(=O)OC(C)(C(C)(C)C)OC2=O)cc1 (stereo not drawn) | 4 | i | -9 | 48 | -6
O=S(=O)(NC(=S)NC1CCCCC1)c1ccc(Br)cc1 | 0 | i | -4 | 56* | 1
CCN1C(=O)/C(=C/C=C2/Sc3ccc4ccccc4c3N2CCO)SC1=S | -2 | + | -11 | -39 | 5
CCCCN(C)CCNC(=O)CCNC(=O)Cn1ccc2ccccc2c1=O | -2 | i | 3 | 9 | 0
CCOC(=O)/C(=C/C=C1\Sc2cc(OCC)c(OCC)cc2N1CC)C(C)=O | 279* | + | i | -320 | 534*
N#C/C(=C\c1c(N2CCC(C(N)=O)CC2)nc2ccccn2c1=O)C(=O)NC1CCCCC1 | -1 | i | -10 | -5 | 1
Cc1oc(C)c2c(=O)ccc3c(c12)OC(N)=C(C#N)C3c1ccccc1Cl (stereo not drawn) | 16 | + | -26 | -24 | 13
CN1CCN(S(=O)(=O)NC[C@H]2O[C@@H](n3cnc4c(N)ncnc43)[C@H](O)[C@@H]2O)CC1 | 2 | + | -5 | 11 | -8
O=C(N/N=C/c1cccnc1)c1cccc(S(=O)(=O)Nc2cccc(Cl)c2)c1 | -1 | i | -2 | 1 | 4
Cc1ccc(N2C(=O)CC3(CCCC3)CC2=O)cc1 | 0 | i | -1 | 8 | 7
CC(C)C(NC(=O)c1c(F)cccc1F)C(=O)N1CCN(S(=O)(=O)c2ccc(F)cc2)CC1 (stereo not drawn) | -2 | i | 4 | 9 | -2
SMILES | CRFBP-R2 agonist | Myeloid diff MLP | RTF Ca sens inh | CRFBP-R2 block | cardiac RTF act
COc1ccc(N2CCN(C(=O)COC(=O)CCOc3ccc(C)cc3)CC2)cc1 | 1 | ? | -13 | 7 | -11
COC(=O)C1=COC(C)C2CN3CCc4c([nH]c5cc(OC)c(OC)cc45)C3CC12 (stereo not drawn) | 15 | i | -22 | -10 | 30*
Cc1ccc(-c2nn(C)c(=O)c3ccccc23)cc1CO | -3 | i | 5 | 69* | -3
CCCCn1c(SCC(=O)Nc2cc(C)on2)nc2cc(S(N)(=O)=O)ccc21 | 0 | i | -10 | -7 | -1
COc1cc(OC)cc(C(=O)NCCNc2nc3cc(C)cc(C)c3cc2C#N)c1 | 0 | i | 6 | 4 | -1
COc1cccc(/C=c2\s/c(=C/C(=O)c3ccc(C)cc3)[nH]c2=O)c1OC | 5 | i | -9 | -2 | -1
COc1cnc(SCc2c(Cl)cccc2Cl)nc1Cl | 5 | i | -1 | -3 | -6
O=[N+]([O-])c1cccc(COc2ccc(CN3CCCC3)cc2)c1 | -1 | i | -2 | -15 | -6
C/C=C/C=C/C(=O)OC(C)C(=O)Nc1cc([N+](=O)[O-])ccc1OC (stereo not drawn) | 1 | i | 10 | 112* | 4
O=C(NCCc1ccc(Cl)cc1)c1nnc(Cc2ccc(Cl)cc2)o1 | -1 | i | -10 | 12 | 2
Cc1ccc(CNC(=O)CN(C)S(=O)(=O)c2cnc[nH]2)cc1 | 0 | i | -6 | 20 | 4
O=C(Nc1cccn(Cc2c(Cl)cccc2Cl)c1=O)c1c(Cl)cccc1Cl | 2 | i | 4 | 52* | -1
COc1cc2c(cc1OC)C(C)N(CCN1C(=O)c3ccccc3C1=O)CC2 (stereo not drawn) | -1 | + | -1 | -16 | 0
C[C@@]12CCC3[C@@](CCC4[C@@]3(C)CCC[C@@]4(C)C(=O)N3CCOCC3)(CC1=O)C2 (stereo partly drawn) | 1 | i | -1 | -2 | 3
CCn1cc([N+](=O)[O-])c(C(=O)N2CCCC2)n1 | 2 | + | 3 | -15 | 3
O=C(CCc1ccccc1)Nc1c(F)cccc1F | -2 | i | -4 | 52* | -3
CCc1ccc(-c2cc(C)no2)cc1S(=O)(=O)N1CCN(c2ccccc2)CC1 | 1 | ? | 0 | -7 | 3
CC(C)(C)C(=O)Nc1sc(-c2ccccc2)cc1C(=O)O | 1 | i | 2 | 16 | -4
O=C(O)CN(CC(=O)O)CC(=O)O | 2 | + | 14 | -15 | 4
CC(=O)Oc1oc(-c2ccccc2)nc1C=Nc1ccccc1 | 57* | i | 0 | -14 | -3
O=C(CCn1nc(-c2ccccc2)ccc1=O)N1CCOCC1 | -2 | i | -8 | 120* | -5
